Jurkat NFkB inh: inhibitors of induced NF-kB luciferase reporter, primary screen, TCR NF-kB activation inhibitor project, cell-based, luminescence, uHTS; Jurkat, PMA/ionomycin-induced NF-kB luciferase reporter; inhibition, % at 4 µM; hit rate 0.53% among 330,000; AID 435003, 2010; in the data active = inhibition above about 50%
Mdm2-MdmX inh: inhibitors of human Mdm2-MdmX association, primary screen, cell-based, luminescence, split luciferase, SaOS-2, uHTS; hit rate 3% among 330,000; SaOS-2 split-luciferase Mdm2/MdmX complementation; inhibition, % at 8 µM;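 active = inhibition of at least 50% at 8 µM in the primary screen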
CSC inhib: cancer stem cell viability inhibitors, primary screen, luminescence; cancer stem cell-like cells viability; inhibition, % at 7.5 µM; hit rate 1.1% among 300,000; in the data active = inhibition above about 75%; tested in HMLE shEcad cells
697 NFkB inh: inhibitors of PMA/ionomycin-induced NF-kB reporter, 697 cells, primary screen, B-cell NF-kB inhibitor project, cell-based, luminescence, uHTS; 697 B-cell NF-kB luciferase reporter, 16 h; inhibition, % at 4 µM; AID 435022, 2010; hit rate 0.33% among 330,000; in the data active = inhibition above about 35%
Beta apoptosis: inhibitors of cytokine-induced beta cell apoptosis, primary screen, luminescence | INS-1E cytokine-induced death, ATP luminescence, 48 h; percent of positive-control rescue, neutral wells zero | protection from apoptosis, % (no concentration beside the values) | hit rate 0.8% among 300,000;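 active = Every replicate reaches about 75%, or at least half do and their mean reaches it too, limit read from the data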;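 note: higher means more ATP so stronger rescue from cytokine killing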
Gli-Sufu antag: Gli-Sufu pathway antagonists, primary screen, luciferase luminescence, Sufu-KO-LIGHT cells, uHTS; Sufu-KO-LIGHT fibroblasts, Gli luciferase reporter luminescence; inhibition, % at 5 µM; hit rate 0.74% among 340,000;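 active = inhibition above about 55%, limit read from the data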
Mdm2-MdmX conf: Mdm2-MdmX complex disruptors, retested hits, confirmation, luminescence, single concentration; shares compounds with Mdm2-MdmX inh; Mdm2-MdmX binding, luminescent assay; inhibition, % at 8 µM; hit rate 55% among 10,000; in the data active = inhibition above about 40%
FLuc counter: full-length luciferase signal inhibition, confirmation, counter-screen for Mdm2/MdmX interaction inhibitor project, cell-based, single concentration, SaOS-2 | SaOS-2 full-length luciferase counterscreen, luminescence | shares compounds with Mdm2-MdmX inh | hit rate 77% among 6,200 | AID 504607, 2011 | inhibition, % at 8 µM;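 active = mean inhibition at 8 µM reaching about 37%, which flags the compound as non-specific, limit read from the data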;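 note: p53-null SaOS-2 cells with luciferase driven by a doxycycline-inducible promoter; compound on cells about two nights before reading with doxycycline added after day one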
Hits are given with their value; . = inactive; / = no result given. An excerpt weighted towards active compounds, which were near 4.5% of everything screened.

SMILES	Jurkat NFkB inh	Mdm2-MdmX inh	CSC inhib	697 NFkB inh	Beta apoptosis	Gli-Sufu antag	Mdm2-MdmX conf	FLuc counter
COc1ccc(N2CCN(C(=O)COC(=O)CNC(=O)c3cccc(OC(F)F)c3)CC2)cc1	.	.	/	.	.	.	/	/
CCCC1=Nc2cc(C(=O)NCCCOC(C)C)ccc2Sc2ccccc21	.	50	.	.	.	.	66	71
CC1C(=O)C(C)C(c2cc(Cl)ccc2O)NC1c1cc(Cl)ccc1O (stereo not drawn)	.	.	.	.	.	.	/	/
COc1ccc(Cl)cc1NC(=O)c1nnn(CC(=O)Nc2ccc(OC)c(OC)c2)c1N	.	69.0	.	.	.	.	.	.
Cc1ccc(NS(=O)(=O)c2ccc(C(=O)NNC(=O)c3ccccc3O)cc2)cc1	.	62	.	.	.	.	55	52
Cc1cc(C(=O)CN2C(=O)C(=O)N(Cc3ccccc3)C2=O)c(C)n1Cc1ccc(F)cc1	.	.	/	.	.	.	/	/
O=C(Oc1c(-c2ccccc2)c(=O)n2c3c(cccc13)CC2)c1cccc([N+](=O)[O-])c1	.	69.8	.	.	.	.	74.8	39.4
Cc1ccsc1C(=O)N1CCCC(CO)(Cc2ccccc2F)C1 (stereo not drawn)	.	.	.	.	.	.	/	/
CSc1cccc(NC(=S)N(CCCN2CCCC2)Cc2cccs2)c1	.	.	.	.	.	.	/	/
O=C1/C(=C/c2cccc(Cl)c2)SC(=S)N1CCC(=O)N1CCCCC1CCO (stereo not drawn)	.	63	.	.	/	.	41	39
CCOC(=O)c1[nH]c(C)c(C(=O)N2CCN(c3ccccc3)CC2)c1C	.	.	.	.	.	.	/	/
NS(=O)(=O)c1cccc(NC(=O)c2cccc(-c3ccc(O)cc3)c2)c1	.	64	.	.	.	.	.	/
Cc1cc(C)c2nc(N3CCC(C(=O)NCCCN4CC(C)CC(C)C4)CC3)sc2c1 (stereo not drawn)	.	97	.	.	.	.	76	.
CN(C)C(CNC(=O)C1CCN(C(=O)/C=C/c2ccccc2)CC1)c1ccccc1 (stereo not drawn)	.	.	.	.	.	.	/	/
Cc1cccc(NC(=O)c2ccc(C)c(S(=O)(=O)N3CCCCC3)c2)n1	.	.	.	.	.	.	/	/
CCN(CC(=O)NCc1ccc(Cl)cc1)C(=O)c1cc2ccccc2o1	.	.	.	.	.	.	/	/
CC1=CC(C)(C)n2c(O)c(C3=NC(=S)NC3=O)c3cc(OC(=O)c4cccc5ccccc45)cc1c32	.	77.1	.	.	.	.	.	/
CC1CCc2c(sc3ncn(CC(=O)N=Nc4c(O)[nH]c5ccccc45)c(=O)c23)C1 (stereo not drawn)	.	53	.	.	.	.	.	/
C=CCn1c(SCC(=O)c2[nH]c(C)c(C(=O)OCC)c2C)nc2scc(-c3ccc(OC)cc3)c2c1=O	/	/	/	/	/	.	/	/
CCc1ccccc1OCC(=O)Nc1cc(S(=O)(=O)N2CCOCC2)ccc1N1CCCCC1	.	52	/	.	/	.	41	83
COc1ccc(C(=O)c2c(C(F)(F)F)oc3c2C(=O)c2ccccc2C3=O)cc1	.	78	106	.	115	.	66	54
CCOc1cc(/C=N/NC(N)=O)cc(Br)c1OCc1ccccc1F	.	.	.	.	.	.	/	/
COc1ccccc1NC(=S)NC(=O)/C=C/c1ccco1	.	.	/	.	/	.	/	/
O=C(N/N=C/c1ccc2cccc(OCc3ccccc3)c2n1)c1ccc(Br)cc1	.	.	.	.	.	.	/	/
CCc1nc2ccc(C(=O)N3CCN(c4cccc(OC)c4)CC3)cc2nc1CC	.	64	.	.	.	.	.	63
SMILES	Jurkat NFkB inh	Mdm2-MdmX inh	CSC inhib	697 NFkB inh	Beta apoptosis	Gli-Sufu antag	Mdm2-MdmX conf	FLuc counter
O=C(Nc1nc2cc3c(cc2s1)OCO3)c1ccco1	/	/	/	/	/	.	/	/
Cc1ccccc1OCc1occc1C(=O)Nc1cccc(-n2cnnn2)c1	.	59	.	.	.	.	47	47
COC(=O)c1cc(S(=O)(=O)C(C)C)c(S(C)=O)s1 (stereo not drawn)	.	51	.	.	.	.	.	39
Cc1cc(C)c(S(=O)(=O)NCC2CCC(C(=O)NCCCN3CCC(C)CC3)CC2)c(C)c1 (stereo not drawn)	.	51	.	.	.	.	.	/
CC(=O)Nc1ccc(SC[C@H](Cc2ccccc2)N2CC[C@@H](C(C)(C)C)CCC2=O)cc1	.	.	.	.	.	.	/	/
CCOc1ccc2c(c1)C(C)=CC(C)(C)N2S(=O)(=O)c1ccc(F)cc1	.	51	.	.	/	/	53	49
CCC(=O)NC1=C(NC(C)c2ccccc2)C(=O)c2ccccc2C1=O (stereo not drawn)	.	.	.	.	/	.	/	/
Cc1cc(C=O)c(O)cc1O	.	.	.	.	.	.	/	/
COc1cccc(/C=C/C(=O)c2ccc(NS(=O)(=O)c3ccc(C)cc3)cc2)c1	.	71	81	.	.	.	.	/
O=C(N/N=C1/CCCc2ccccc21)c1cc([N+](=O)[O-])cc([N+](=O)[O-])c1	.	67	.	.	.	/	.	94
COc1ccc(C)cc1Nc1n[n+](C)c(-c2ccc(O)cc2O)s1	.	.	.	.	.	.	/	/
Cn1c(=O)c2c(nc(NCc3ccc4c(c3)OCO4)n2Cc2ccccc2F)n(C)c1=O	.	.	.	.	.	.	/	/
COC(=O)C1=C(C(=O)OC)[C@@H]2N(C)c3ccc(OC)cc3[C@@]23C[C@@H](C(=O)OC)N(C(=O)c2ccc(Br)cc2)C3=N1	.	68.6	.	.	.	.	.	/
COc1ccc(/C=C(/NC(=O)c2ccccc2)C(=O)N2CCOCC2)cc1OC	.	.	.	.	.	.	/	/
N#C/C(=C\Nc1ccc2cn[nH]c2c1)c1nc(-c2ccc(Cl)cc2)cs1	.	50	.	.	.	.	.	/
C/C(=N\N=C1\NC(=O)C(Cc2ccccc2)S1)c1ccccc1 (stereo not drawn)	.	.	.	.	.	.	/	/
C#CCOCCOCCOCCNc1nc(N2CCN(C(=O)CCCCCCCCCCNC(=O)Cn3cc(C[C@@H](C)O)nn3)CC2)nc(N2CCN(C(=O)CCCCCCCCCCNC(=O)[C@H](CCCCN)n3cc(C[C@@H](C)CC)nn3)CC2)n1	.	93	89	.	.	.	55	55
CCN(CC)CCNC1=NCCn2c1cc1cc(OC)ccc12	.	64	.	.	.	.	64	68
COc1ccc(S(=O)(=O)N2CCOCC2)cc1NC(=O)COc1ccc(C)cc1	.	.	.	.	.	.	/	/

High-throughput results from PubChem.
